Screens from PubChem.
EP2 antag – EP2 receptor (human) inhibition | C6 glioma cells expressing human EP2, cAMP TR-FRET; cells stimulated with saturating PGE2 | inhibition, % at 25 µM | hit rate 0.52% among 260,000;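 active = percent inhibition above 40 after rounding to a whole number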;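 also: rat C6 glioma host cells with rolipram phosphodiesterase inhibitor present; the protocol text gives 20 µM as final concentration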
Target sequence (P43116 whole entry, looked up): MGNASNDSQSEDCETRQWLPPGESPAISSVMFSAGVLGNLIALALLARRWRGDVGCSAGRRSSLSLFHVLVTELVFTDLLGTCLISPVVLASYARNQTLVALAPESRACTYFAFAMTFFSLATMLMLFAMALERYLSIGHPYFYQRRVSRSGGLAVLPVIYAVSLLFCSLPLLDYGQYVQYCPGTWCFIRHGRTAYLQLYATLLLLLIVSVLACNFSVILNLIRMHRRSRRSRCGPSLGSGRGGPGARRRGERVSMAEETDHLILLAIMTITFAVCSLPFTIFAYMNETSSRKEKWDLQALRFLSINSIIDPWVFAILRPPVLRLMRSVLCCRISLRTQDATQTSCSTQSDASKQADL
EP2 mod – modulators of human EP2 prostaglandin E2 receptor | P43116 | EP2-expressing cells, cAMP HTRF FRET, PGE2 co-stimulation | induction, % at 25 µM | hit rate 0.83% among 260,000;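 active = compounds whose cAMP rise, as percent of the full-agonist control response, exceeds 60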;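 also: rat C6 glioma line stably carrying human EP2 under a CMV promoter; the protocol text gives 20 µM as final concentration; 100% = response of wells given 1 µM PGE2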
CHT PAM – human CHT allosteric activation. AID 488977. hit rate 0.49% among 310,000. CHT-expressing cells, membrane potential dye, choline EC20; stronger effect = higher value; LV-AA mutant CHT in HEK293 cells. Q9GZV3. B-score at 10 µM;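 active = initial fluorescence not abnormally high and integrated response B-score, plate-corrected, over 3 SD above library mean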
CHT block – human CHT choline transport inhibition. hit rate 0.86% among 310,000. Q9GZV3. CHT-expressing cells, membrane potential dye, choline response; stronger effect = lower value. B-score at 10 µM. AID 488975;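 active = B-score over 3 SD under the library average, and starting fluorescence ratio not unusually high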;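 also: choline stimulus applied at its EC90 after an EC20 pre-addition; B-score computed on integrated fluorescence ratio after choline addition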
CHT activ conf – confirmation of human choline transporter (CHT) activators; shares compounds with CHT PAM; CHT-expressing cells, membrane potential dye fluorescence (FDSS); % of choline EC20–EC90 response window; HEK293 expressing CHT LV-AA mutant; choline added at its EC20; activation, % at 10 µM; hit rate 91% among 2,500;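 active = primary screen active, with duplicate mean activation above negative control mean plus 3 SD, cut at about 11% in these data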
HEK293 MP dye – activity in parental HEK293 cells lacking CHT | shares compounds with CHT PAM | membrane potential dye fluorescence (FDSS); measured after EC20 choline addition | ratio readout change at 10 µM, hits read low | hit rate 62% among 2,500 | AID 623908;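 active = duplicate-averaged ratio beyond 3 SD from buffer wells, up or down, though filed actives are nearly all decreases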
An asterisk follows results filed as active. Shown are actives, neighbours in structure and some others; about 2.1% of the full set was active somewhere.

For Fc1ccccc1CN(CCCn1ccnc1)Cc1ccoc1 the results were EP2 antag 8 and EP2 mod 14.
Screening CC(=O)Nc1ccc(NC(=O)c2ccc(COc3ccccc3Br)o2)cc1 returned CHT PAM inactive and CHT block inactive.
Screening COc1ccc(NC(=O)C(=O)NNC(=O)c2cccs2)c(OC)c1 returned EP2 antag 9, EP2 mod -6, CHT PAM 7.2*, CHT block inactive, CHT activ conf 69* and HEK293 MP dye -47*.
For CC1Cc2ccccc2N1CC(=O)NC(=O)NCc1ccccc1 (stereo unspecified) the results were EP2 antag 6, EP2 mod 25, CHT PAM inactive and CHT block inactive.
`CN(C)Cc1cc(C(C)(C)c2cc(CN(C)C)c(O)c(CN(C)C)c2)cc(CN(C)C)c1O` gave EP2 antag 5, EP2 mod -6, CHT PAM 8.3*, CHT block inactive, CHT activ conf 52* and HEK293 MP dye -58*.
`COc1ccc(/C=C2\C(=O)ON=C2c2ccccc2)cc1` gave CHT PAM inactive and CHT block inactive.
CCN1CCN(Cc2cc(=O)oc3cc(C)cc(C)c23)CC1 was read as EP2 antag 4, EP2 mod 4, CHT PAM 7.1*, CHT block inactive, CHT activ conf 40* and HEK293 MP dye -42*.
For O=C(c1cn(C[C@H]2CCCN(C(=O)c3ccco3)C2)nn1)N1CCOCC1 the results were EP2 mod -30.
Screening O=C(NCc1ccc2c(c1)OCO2)c1cc([N+](=O)[O-])ccc1N1CCCCC1 returned EP2 antag 5, EP2 mod 31, CHT PAM 9.2*, CHT block inactive, CHT activ conf 51* and HEK293 MP dye inactive.
Screening COC(=O)c1cc2c(ccn2-c2ccc(F)cc2)n1CC(C)C returned EP2 antag 7, EP2 mod -20, CHT PAM inactive, CHT block inactive, CHT activ conf 24* and HEK293 MP dye inactive.
For CCOCc1cnc(C)nc1NCC(=O)c1c(C)n(C)c2ccc(OC)cc12 the results were EP2 antag 16 and EP2 mod -5.
CCOc1cc(-c2sc(Nc3cc(C)ccc3OC)n[n+]2-c2ccccc2)ccc1OC was read as CHT PAM inactive, CHT block inactive, CHT activ conf 44* and HEK293 MP dye inactive.
Screening O=C(/C=C/c1cccc(Cl)c1)N1CCC(Cc2ccccc2)CC1 returned EP2 antag 22, EP2 mod -88, CHT PAM inactive and CHT block inactive.
Screening Cn1c(=O)c2c(nc(SCCN3CCCCC3)n2C)n(C)c1=O returned EP2 mod 11, CHT PAM inactive, CHT block inactive, CHT activ conf 56* and HEK293 MP dye -72*.
CCc1ccc(C2/C(=C(/O)c3ccc(OC)c(OC)c3)C(=O)C(=O)N2C)cc1 (stereo unspecified) was read as EP2 antag 15 and EP2 mod 47.
`Cc1nc(SCC(=O)Nc2nccs2)c2c(C)c(C)sc2n1` gave EP2 antag 10 and EP2 mod 4.
Screening COC(=O)c1cc2c(C)[nH]c(C)c2cc(C(=O)OC)c1=O returned EP2 antag 15, EP2 mod 1, CHT PAM inactive, CHT block inactive, CHT activ conf 30* and HEK293 MP dye -45*.
CCOC(=O)c1c(-c2ccc(C)o2)csc1NC(=O)CN1CCOCC1 was read as EP2 antag 11, EP2 mod 33, CHT PAM inactive and CHT block inactive.
For COc1cccc2cc(C(C)=O)oc12 the results were EP2 antag 6, EP2 mod 4, CHT PAM inactive and CHT block inactive.
For CC(C)CC(C)N1CCC(n2nccc2NC(=O)CCc2ccccc2)CC1 (stereo unspecified) the results were CHT PAM inactive, CHT block inactive, CHT activ conf 32* and HEK293 MP dye inactive.
Nc1c2c(nc3c1CCC3)CCCC2 was read as EP2 antag 18, CHT PAM 12*, CHT block inactive, CHT activ conf 44* and HEK293 MP dye -70*.
`COC(=O)C[C@H]1C2(C)C[C@@]34OC5(C)OC6(C(OC(C)=O)[C@@]3(OC(C)=O)[C@H]2OC(C)=O)C2CC(=O)O[C@@H](c3ccoc3)[C@]2(C)CCC6(O5)[C@]14C` (stereo partly specified) gave EP2 antag 14 and EP2 mod 14.
`Cc1ccc2c(c1)c(-c1ccccc1)nc1nncn12` gave EP2 antag 8, EP2 mod -1, CHT PAM inactive, CHT block inactive, CHT activ conf 38* and HEK293 MP dye -32*.
`CCN1CCc2c(sc(N)c2C#N)C1` gave EP2 antag 14, EP2 mod 5, CHT PAM inactive, CHT block inactive, CHT activ conf 37* and HEK293 MP dye -39*.
For CCOC(=O)C1=C(C)N=c2s/c(=C\c3ccc(OCC(=O)O)cc3)c(=O)n2C1c1ccccc1 (stereo unspecified) the results were CHT PAM inactive and CHT block inactive.
Cc1nn2c(NCCO)c3c(nc2c1-c1ccccc1)CCCC3 was read as EP2 mod -27.
`CC(C)c1ncc(CN(CCc2ccccc2)Cc2cccs2)cn1` gave EP2 antag 7 and EP2 mod 53.
For CCCn1c(SCC(=O)Nc2ccc(CC)cc2)nnc1C(C)C the results were EP2 antag 15 and EP2 mod -15.
Screening COc1cccc(OC)c1C(=O)N1CCN(Cc2ccco2)CC1 returned EP2 antag 6 and EP2 mod 8.
Screening Cc1ccc(-n2nc3c(=O)n(CC(=O)NCCCc4ccccc4)nc(C)c3c2C)cc1 returned CHT PAM inactive and CHT block inactive.
`Cc1ccccc1OCC(O)CN1CCN(CCN2C(=O)c3cccc4cccc(c34)C2=O)CC1` (stereo unspecified) gave EP2 antag 4, EP2 mod -10, CHT PAM inactive and CHT block inactive.
For CCOC(=O)c1c(NC(=O)c2ccco2)n(C2CCCCC2)c2nc3ccccc3nc12 the results were EP2 antag 11, EP2 mod 21, CHT PAM 7.3*, CHT block inactive, CHT activ conf 42* and HEK293 MP dye inactive.
For Cn1c(=O)oc2cc(NCc3cccc(OCc4cccnc4)c3)ccc21 the results were EP2 antag 7 and EP2 mod -71.
COc1ccccc1OCc1ccc(C(=O)NC(C)(C)C)o1 was read as EP2 antag 11, EP2 mod -21, CHT PAM inactive and CHT block inactive.
